This note sets out measurements from PubChem BioAssay AID2553 (Johns Hopkins Ion Channel Center, 2010).

The whole screen tested about 310,000 compounds, of which about 3,300 (1.1%) were called active. This is one part of a sample in which actives are shown more often than they occur.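 The calls were made as follows: active = B-score under library mean minus 3 SD, initial fluorescence not abnormally high, positive integrated signal ratio; inactive = the rest.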

In this experiment the target is Short transient receptor potential channel 6 (Mus musculus) (UniProt Q61143). The experiment in a line: mouse TRPC6 channel inhibitors, primary screen, cell-based, HEK293, membrane potential dye (AID 2553).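 As to B-score: B-score derived from integrated fluorescence ratio over the kinetic read; more negative B-score means stronger inhibition of depolarization.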 The settings on record: ACh-evoked depolarization, at 10 µM; stronger effect = lower value.
Sequence of Short transient receptor potential channel 6 (Mus musculus) (Q61143 whole entry, looked up): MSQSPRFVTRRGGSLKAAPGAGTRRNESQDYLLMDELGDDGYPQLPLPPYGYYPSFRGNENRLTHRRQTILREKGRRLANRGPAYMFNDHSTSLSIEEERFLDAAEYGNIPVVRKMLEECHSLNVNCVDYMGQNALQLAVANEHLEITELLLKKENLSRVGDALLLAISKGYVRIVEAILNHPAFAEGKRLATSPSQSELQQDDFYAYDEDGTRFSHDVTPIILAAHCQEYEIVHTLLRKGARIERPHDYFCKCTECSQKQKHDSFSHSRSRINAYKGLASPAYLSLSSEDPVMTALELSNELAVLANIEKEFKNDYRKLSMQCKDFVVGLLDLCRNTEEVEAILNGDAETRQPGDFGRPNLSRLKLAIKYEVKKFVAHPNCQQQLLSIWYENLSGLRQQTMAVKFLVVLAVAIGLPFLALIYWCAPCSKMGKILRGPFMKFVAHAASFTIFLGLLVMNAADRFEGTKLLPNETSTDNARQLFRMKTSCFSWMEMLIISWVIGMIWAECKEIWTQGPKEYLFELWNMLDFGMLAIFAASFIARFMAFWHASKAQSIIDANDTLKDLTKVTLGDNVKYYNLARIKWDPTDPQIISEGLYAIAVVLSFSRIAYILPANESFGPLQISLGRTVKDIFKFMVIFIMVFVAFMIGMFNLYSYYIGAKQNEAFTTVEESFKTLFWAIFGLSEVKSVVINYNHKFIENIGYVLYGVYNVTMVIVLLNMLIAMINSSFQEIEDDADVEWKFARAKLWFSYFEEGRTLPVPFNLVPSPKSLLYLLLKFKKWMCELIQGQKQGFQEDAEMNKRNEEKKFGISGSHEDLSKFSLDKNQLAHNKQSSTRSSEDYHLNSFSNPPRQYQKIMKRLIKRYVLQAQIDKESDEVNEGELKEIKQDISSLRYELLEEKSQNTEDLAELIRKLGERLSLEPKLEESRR
As to `Cc1nn(Cc2ccccc2Cl)c(Cl)c1C(=O)OC(C(=O)NC(N)=O)C(C)C` (stereo not given), the B-score entry is “inactive”.
To `COc1cccc(-c2nc3ccc(N4CCN(C)CC4)cc3[nH]2)c1` belongs -9.09 (active); to `CCCCCCN=C(CC)c1c(O)n(CCCC)c(=O)[nH]c1=O`, “inactive”.
In the case of `COc1ccccc1NC(=O)N1C[C@@H]2C[C@@H](C1)c1cccc(=O)n1C2` it was “inactive”; in that of `CCCCCCCCCCCCn1ccc(=N)cc1`, -8.97 (active); in that of `c1ccc(CC2CCCCN2)cc1` (stereo not given), “inactive”.
In the case of `Cc1cccc(OP(=O)(Oc2cccc(C)c2)OC(c2ccccc2)C(F)(F)F)c1` (stereo not given) it was “inactive”.
As to `O=c1[nH]c(O)c(C=Nc2cc(F)cc(F)c2)c(=O)[nH]1`, the B-score entry was “inactive”.
To `C[N+]12CN3CN(CN(C3)C1)C2` belongs “inactive”.
In the case of `CN1CCN(c2cc(N3CCNCC3)ccc2[N+](=O)[O-])CC1` it was -9.48 (active); in that of `CCOP(=O)(OCC)C(NC(=O)c1ccc(C)cc1)C(Cl)(Cl)Cl` (stereo not given), “inactive”.
In the case of `CN1CCN(Cc2ccc(OC(F)(F)F)cc2)CC1` it was “inactive”; in that of `COCc1cc(OC(=O)N(C)C)nc(-c2ccc(C)c(Cl)c2)n1`, “inactive”.
With `CCOP(=S)(OCC)C(O)CCCCCn1c(=O)c(F)cn(C2CCCO2)c1=O` (stereo not given), the B-score result was “inactive”.
In the case of `c1ccc(C2NCc3ccccc3-n3cccc32)cc1` (stereo not given) it was “inactive”; in that of `N=c1ccccn1Cc1ccccc1`, “inactive”.
For the compound `COc1c(O)ccc2c1-c1c3c(cc4c1C(C2)N(C)CC4)OCO3` (stereo not given), the B-score result is “inactive”.
For the compound `CC1(C)Cc2c(C#N)c(N3CCNCC3)nc(-c3ccco3)c2CS1`, the B-score was -5.98 (active).
To `N[C@@H](Cc1c[nH]c2ccccc12)c1nnc(SCc2c(F)cccc2Cl)o1` belongs “inactive”; to `CCN1CCN(c2ccc([N+](=O)[O-])cc2C#N)CC1`, “inactive”; to `CC(C)(C)[C@]1(O)C[C@@H]2OC(=O)C[C@@]23C(=O)O[C@@H]2OC(=O)[C@H](O)[C@]213`, “inactive”.
As to `NCCc1c[nH]c2ccc(O)cc12`, the B-score result was “inactive”.
In the case of `Cc1nc2ccccn2c1P(=S)(N1CCCCC1)N1CCCCC1` it was “inactive”; in that of `COc1ccc(Br)cc1CNCCc1cccc(Cl)c1`, “inactive”; in that of `CC1=CC(=Cc2sc3ccccc3[n+]2C)C=C(C)O1`, -5.72 (active).
In the case of `CC1=C(C(=O)Nc2ccccc2)S(=O)(=O)CCO1` it was “inactive”; in that of `CC1=C2C(=O)C3C(CC=C4CC(OC5OC(O)C(O)C(O)C5CO)CCC43C)C2CCC12OC1CC(C)CNC1C2C` (stereo not given), “inactive”; in that of `CC(Cc1ccccc1)NC=O` (stereo not given), “inactive”.
In the case of `CCOc1cccc(=NC2CCCCC2)c2c(C)[nH]c(C)c12`, the B-score was -8.34 (active).
As for `Cc1nc2ccc(N3CCN(C)CC3)cc2nc1C`, the B-score entry is “inactive”.
